# Inconclusive results are not listed. A call without a number means that no potency is given here. Activity calls are given as the source filed them. The call rests on the fitted dose curve; in most records, active means well fitted curve in the direction sought with a large enough effect in the repeat runs; inconclusive means weak or mixed curves; inactive means no such curve, though single readings can be large; an effect the other way counts as inactive or inconclusive.
# Legend:
# [1] = biological target: Cytochrome P450 2D6 (Homo sapiens) (UniProt P10635); test: Cytochrome P450 Family 2 Subfamily D Member 6 (CYP2D6) small molecule antagonists: luciferase reporter qHTS assay (AID 1671196); further: nearly all actives have a fitted effect of over 50% in size; further: potency means the concentration at half of the fitted maximal effect
# Outline: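 CYP2D6 activity was followed as luminescence from its luciferin product after a 1 h NADPH-driven reaction at room temperature. Enzyme-substrate mix and compound were pre-incubated for 10 min, and the signal was read 20 min after adding detection reagent.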
# [2] = biological target: Cytochrome P450 2C19 (Homo sapiens) (UniProt P33261); test: Cytochrome P450 Family 2 Subfamily C Member 19 (CYP2C19) small molecule antagonists: luciferase reporter qHTS assay (AID 1671197); further: nearly all actives have a fitted effect of over 65% in size; further: potency means the concentration at half of the fitted maximal effect
# Outline: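 Luminescent readout of CYP2C19 activity: luciferin product detected 20 min after adding detection reagent. Before that, compound and enzyme-substrate mix preincubated 10 min at room temperature; NADPH-regenerating system started a 1 h, 37C reaction. Ketoconazole as positive control.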
# [3] = biological target: Cytochrome P450 2C9 (Homo sapiens) (UniProt P11712); test: Cytochrome P450 Family 2 Subfamily C Member 9 (CYP2C9) small molecule antagonists: luciferase reporter qHTS assay (AID 1671198); further: nearly all actives have a fitted effect of over 50% in size; further: potency means the concentration at half of the fitted maximal effect
# Outline: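 Enzyme-substrate mix preincubated with compound 10 min at room temperature; reaction started with NADPH regeneration solution, 1 h 37C. Luminescent luciferin product read after 20 min detection reagent.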
# [4] = biological target: Voltage-gated inwardly rectifying potassium channel KCNH2 (Homo sapiens) (UniProt Q12809); test: Human Ether-a-go-go-Related Gene (hERG) channel small molecule antagonists: fluorescence cell-based qHTS assay (AID 1671200);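 further: hERG-expressing U2OS cells given a thallium stimulus after FluxOR II dye loading; series mostly up to about 77 µM; nearly all actives have a fitted effect of over 50% in size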
# Outline: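 Thallium served as the potassium surrogate; its influx into dye-loaded U2OS cells carrying the channel was measured by fluorescence over 2 min.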
# [5] = biological target: Cytochrome P450 3A4 (Homo sapiens) (UniProt P08684); test: Cytochrome P450 Family 3 Subfamily A Member 4 (CYP3A4) small molecule antagonists: luciferase reporter qHTS assay (AID 1671201); further: nearly all actives have a fitted effect of over 50% in size; further: potency means the concentration at half of the fitted maximal effect
# Outline: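 Relative luminescence units after 20 min with luciferin detection reagent served as read-out. Beforehand, CYP3A4 turned over a proluciferin substrate for 1 h at room temperature with NADPH regeneration, following 10 min compound preincubation.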
# [6] = biological target: Cytochrome P450 1A2 (Homo sapiens) (UniProt P05177); test: Cytochrome P450 Family 1 Subfamily A Member 2 (CYP1A2) small molecule antagonists: luciferase reporter qHTS assay (AID 1671199); further: nearly all actives have a fitted effect of over 50% in size; further: potency means the concentration at half of the fitted maximal effect
# Outline: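 Luminescence from luciferin formed by CYP1A2 from a proluciferin substrate, read 20 min after detection reagent. Compound was pre-incubated 10 min with enzyme-substrate, and reaction started with NADPH regeneration solution for 1 h at room temperature; furafylline control.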
# Chain of Cytochrome P450 1A2 (Homo sapiens) (P05177 whole entry, looked up): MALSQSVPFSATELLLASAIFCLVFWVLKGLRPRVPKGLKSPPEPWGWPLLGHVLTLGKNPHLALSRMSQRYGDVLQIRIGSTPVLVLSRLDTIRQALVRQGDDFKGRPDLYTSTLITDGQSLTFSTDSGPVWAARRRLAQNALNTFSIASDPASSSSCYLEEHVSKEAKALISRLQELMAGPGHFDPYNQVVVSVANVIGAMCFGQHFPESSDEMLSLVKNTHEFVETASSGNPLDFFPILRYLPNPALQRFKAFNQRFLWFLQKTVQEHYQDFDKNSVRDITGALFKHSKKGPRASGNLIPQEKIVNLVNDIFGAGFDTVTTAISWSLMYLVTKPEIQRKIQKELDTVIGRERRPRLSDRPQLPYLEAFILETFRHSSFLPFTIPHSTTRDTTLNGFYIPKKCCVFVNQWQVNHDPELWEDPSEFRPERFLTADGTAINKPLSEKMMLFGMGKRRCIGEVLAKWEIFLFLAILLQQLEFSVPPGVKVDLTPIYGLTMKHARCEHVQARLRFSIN
# Chain of Cytochrome P450 2C19 (Homo sapiens) (P33261 whole entry, looked up): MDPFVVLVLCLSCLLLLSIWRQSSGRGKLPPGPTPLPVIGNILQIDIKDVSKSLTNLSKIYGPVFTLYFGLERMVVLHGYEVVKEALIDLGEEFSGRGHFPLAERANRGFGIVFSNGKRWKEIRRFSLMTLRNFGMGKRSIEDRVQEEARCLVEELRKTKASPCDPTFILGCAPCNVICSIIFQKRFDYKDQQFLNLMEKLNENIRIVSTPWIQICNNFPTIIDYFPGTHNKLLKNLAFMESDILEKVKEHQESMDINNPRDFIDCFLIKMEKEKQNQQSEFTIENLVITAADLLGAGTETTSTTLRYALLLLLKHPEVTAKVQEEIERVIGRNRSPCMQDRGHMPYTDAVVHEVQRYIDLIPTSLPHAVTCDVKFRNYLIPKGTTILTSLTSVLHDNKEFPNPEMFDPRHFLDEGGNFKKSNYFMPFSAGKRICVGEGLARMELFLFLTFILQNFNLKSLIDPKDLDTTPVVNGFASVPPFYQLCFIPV
# Chain of Voltage-gated inwardly rectifying potassium channel KCNH2 (Homo sapiens) (Q12809 whole entry, looked up): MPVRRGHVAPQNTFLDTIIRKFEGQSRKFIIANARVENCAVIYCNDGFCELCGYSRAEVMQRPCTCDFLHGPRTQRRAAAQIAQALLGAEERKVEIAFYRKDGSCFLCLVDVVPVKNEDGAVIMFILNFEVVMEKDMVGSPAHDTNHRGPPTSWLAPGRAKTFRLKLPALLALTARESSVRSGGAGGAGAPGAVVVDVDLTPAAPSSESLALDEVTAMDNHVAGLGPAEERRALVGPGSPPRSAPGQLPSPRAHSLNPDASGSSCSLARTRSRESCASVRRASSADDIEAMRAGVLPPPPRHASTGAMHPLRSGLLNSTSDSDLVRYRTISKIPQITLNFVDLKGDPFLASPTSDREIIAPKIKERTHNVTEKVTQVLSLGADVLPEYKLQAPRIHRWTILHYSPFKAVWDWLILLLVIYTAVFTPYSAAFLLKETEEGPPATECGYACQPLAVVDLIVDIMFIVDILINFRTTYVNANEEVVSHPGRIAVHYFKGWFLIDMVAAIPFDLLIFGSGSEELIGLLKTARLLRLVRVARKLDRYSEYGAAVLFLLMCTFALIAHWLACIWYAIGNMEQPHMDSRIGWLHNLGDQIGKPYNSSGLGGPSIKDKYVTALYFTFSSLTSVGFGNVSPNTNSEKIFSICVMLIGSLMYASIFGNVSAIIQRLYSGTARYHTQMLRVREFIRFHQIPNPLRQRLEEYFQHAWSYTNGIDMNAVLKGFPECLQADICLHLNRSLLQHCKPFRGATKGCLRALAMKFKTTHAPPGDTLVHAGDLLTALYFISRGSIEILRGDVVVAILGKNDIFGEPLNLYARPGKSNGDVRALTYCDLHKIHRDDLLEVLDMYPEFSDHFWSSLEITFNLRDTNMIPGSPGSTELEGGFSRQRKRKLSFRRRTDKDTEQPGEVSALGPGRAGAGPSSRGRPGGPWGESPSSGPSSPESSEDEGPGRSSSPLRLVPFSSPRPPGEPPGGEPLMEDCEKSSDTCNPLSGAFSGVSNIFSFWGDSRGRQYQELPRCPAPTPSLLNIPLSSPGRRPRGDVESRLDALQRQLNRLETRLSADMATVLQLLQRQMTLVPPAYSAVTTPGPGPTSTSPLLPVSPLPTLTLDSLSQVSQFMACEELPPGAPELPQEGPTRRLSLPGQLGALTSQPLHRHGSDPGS
# Chain of Cytochrome P450 2C9 (Homo sapiens) (P11712 whole entry, looked up): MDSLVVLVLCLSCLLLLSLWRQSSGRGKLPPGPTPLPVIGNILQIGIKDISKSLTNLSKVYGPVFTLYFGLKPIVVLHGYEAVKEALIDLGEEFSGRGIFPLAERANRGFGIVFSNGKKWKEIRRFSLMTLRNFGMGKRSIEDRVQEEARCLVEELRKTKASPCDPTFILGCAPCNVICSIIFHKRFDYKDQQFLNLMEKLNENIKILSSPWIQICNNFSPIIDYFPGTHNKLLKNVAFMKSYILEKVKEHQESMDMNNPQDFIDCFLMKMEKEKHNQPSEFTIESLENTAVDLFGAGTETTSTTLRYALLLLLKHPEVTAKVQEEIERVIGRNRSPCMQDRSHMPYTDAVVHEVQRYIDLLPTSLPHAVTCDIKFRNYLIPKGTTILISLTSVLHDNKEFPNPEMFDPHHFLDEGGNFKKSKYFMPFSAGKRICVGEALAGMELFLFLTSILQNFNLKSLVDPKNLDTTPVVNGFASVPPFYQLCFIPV
# Chain of Cytochrome P450 2D6 (Homo sapiens) (P10635 whole entry, looked up): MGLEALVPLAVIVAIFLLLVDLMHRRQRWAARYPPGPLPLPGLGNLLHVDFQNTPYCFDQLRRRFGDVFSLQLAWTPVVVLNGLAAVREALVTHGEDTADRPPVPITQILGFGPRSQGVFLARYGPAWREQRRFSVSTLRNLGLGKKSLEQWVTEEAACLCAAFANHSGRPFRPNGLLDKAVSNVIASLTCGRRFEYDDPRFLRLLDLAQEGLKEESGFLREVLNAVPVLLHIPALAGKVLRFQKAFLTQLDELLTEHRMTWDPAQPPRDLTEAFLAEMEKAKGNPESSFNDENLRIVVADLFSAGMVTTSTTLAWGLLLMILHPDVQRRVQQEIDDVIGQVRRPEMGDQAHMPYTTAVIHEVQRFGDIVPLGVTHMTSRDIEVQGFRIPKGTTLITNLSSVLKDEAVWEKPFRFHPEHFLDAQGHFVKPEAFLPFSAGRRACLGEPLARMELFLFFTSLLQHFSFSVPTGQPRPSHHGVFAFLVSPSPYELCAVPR
# Chain of Cytochrome P450 3A4 (Homo sapiens) (P08684 whole entry, looked up): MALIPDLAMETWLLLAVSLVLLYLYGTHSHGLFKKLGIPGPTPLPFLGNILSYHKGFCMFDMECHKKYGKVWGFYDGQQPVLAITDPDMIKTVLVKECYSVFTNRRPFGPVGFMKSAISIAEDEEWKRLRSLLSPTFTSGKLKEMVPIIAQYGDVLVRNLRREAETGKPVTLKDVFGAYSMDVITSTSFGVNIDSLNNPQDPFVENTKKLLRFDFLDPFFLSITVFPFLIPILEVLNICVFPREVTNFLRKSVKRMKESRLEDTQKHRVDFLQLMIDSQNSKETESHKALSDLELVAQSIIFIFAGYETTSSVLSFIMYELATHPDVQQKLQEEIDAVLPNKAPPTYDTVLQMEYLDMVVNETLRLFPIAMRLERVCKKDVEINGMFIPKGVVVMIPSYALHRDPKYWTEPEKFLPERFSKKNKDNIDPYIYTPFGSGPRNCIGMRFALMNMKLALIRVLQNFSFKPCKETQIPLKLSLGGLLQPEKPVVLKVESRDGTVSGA
SMILES,Potency [1],Potency [2],Potency [3],Potency [4],Potency [5],Potency [6]
O=c1c(O)c(O)c1=O,inactive,inactive,inactive,inactive,inactive,
N#Cc1ccccc1C#N,inactive,inactive,inactive,inactive,inactive,
O=C(O)CCC(=O)Nc1ccc(S(=O)(=O)Nc2nccs2)cc1,,,,inactive,,
CCOC(=O)[C@H](CCc1ccccc1)N[C@H]1CS[C@H](c2cccs2)CN(CC(=O)O)C1=O,,inactive,inactive,inactive,inactive,inactive
O=C(O)CCCCCCCCCC(=O)O,,inactive,inactive,inactive,inactive,inactive
C/C(=N\O)c1ccc(OCC(=O)N2CCCCC2)cc1,,,,inactive,inactive,
O=S(=O)(O)c1ccc(Cl)cc1,,55.3 µM (active),inactive,inactive,inactive,inactive
Nc1cc(S(=O)(=O)O)ccc1O,,,inactive,inactive,inactive,inactive
CN(C)c1cc(NC(=O)CNC(C)(C)C)c(O)c2c1C[C@H]1C[C@H]3[C@H](N(C)C)C(=O)C(C(N)=O)=C(O)[C@@]3(O)C(=O)C1=C2O,,21.9 µM (active),,inactive,inactive,
C=CCn1cc[n+](C)c1,,inactive,inactive,inactive,inactive,
COCCCOc1cc(C[C@@H](C[C@H](N)[C@@H](O)C[C@H](C(=O)NCC(C)(C)C(N)=O)C(C)C)C(C)C)ccc1OC,,inactive,inactive,inactive,,inactive
Cc1ccc2cccnc2c1,,inactive,inactive,inactive,inactive,39.6 µM (active)
C/C(Cl)=C/CCl,inactive,,inactive,inactive,inactive,
CC(CN1CC(=O)NC(=O)C1)N1CC(=O)NC(=O)C1 (stereo unspecified),,inactive,inactive,inactive,inactive,
CCCCS,inactive,,inactive,inactive,inactive,
CC(=O)/C=C/C=C1/C2CCC(C2)C1(C)C (stereo unspecified),,,,inactive,,21.9 µM (active)
CC(C)C[P+](C)(CC(C)C)CC(C)C,0.568 µM (active),,inactive,inactive,inactive,
O=C(O)Cc1ccccc1Oc1ccc(Cl)cc1Cl,,inactive,38.9 µM (active),inactive,inactive,
CC(=O)OC/C=C(/C)CCC=C(C)C,,inactive,inactive,inactive,inactive,inactive
NC(=O)CC[C@@H](N)C(=O)O,,,,inactive,,

SMILES,Potency [1],Potency [2],Potency [3],Potency [4],Potency [5],Potency [6]
CC(C)(O)CCCC1=CCC(C=O)CC1 (stereo unspecified),,10.7 µM (active),60.2 µM (active),inactive,67.5 µM (active),
CC1(C)S[C@@H]2[C@H](NC(=O)Cc3ccccc3)C(=O)N2[C@H]1C(=O)O (tested in a mixture with another compound),,,,inactive,,
NNC(=O)CCCCC(=O)NN,,,,inactive,11.2 µM (active),31.7 µM (active)
Cc1cc(C)c(N)c(Cl)c1,inactive,,,inactive,inactive,
CCCCOCCCC,,inactive,inactive,inactive,inactive,
CCCCCCCCCCCCCCCC/C=C/C1CC(=O)OC1=O (stereo unspecified),,27.4 µM (active),,inactive,15.4 µM (active),
CC1=C(O)C(=O)CO1,inactive,,,inactive,inactive,inactive
CCC(=O)OCCOc1ccccc1,inactive,,inactive,inactive,inactive,
Cc1ccc(N)nc1,,inactive,inactive,inactive,inactive,
COC(=O)c1ccc(C(=O)O)cc1,,inactive,,inactive,inactive,
CCCCC(CC)COC(=O)CC#N (stereo unspecified),,39.9 µM (active),31.7 µM (active),inactive,39.9 µM (active),
CCCC(=O)C(CC)Sc1ccoc1C (stereo unspecified),inactive,,,inactive,,
C/C=C/C(=O)CCCC,inactive,,,inactive,56.4 µM (active),inactive
COC(C)(C)CC(C)=O,inactive,,,inactive,inactive,inactive
COc1ccc(Cl)cc1C,inactive,,84.7 µM (active),inactive,inactive,
COCc1nnc(-c2ccc[n+]([O-])c2)n1-c1c(Cl)c(Cl)cc2[nH]c(=O)c(=O)[nH]c12,inactive,,inactive,inactive,6.33 µM (active),
CC(C)(C)NCC(O)COc1cccc2c1CCC(=O)N2 (stereo unspecified),inactive,,inactive,inactive,inactive,
CC(C)C(=O)Nc1cccc(C2CN3CCSC3=N2)c1 (stereo unspecified),,inactive,,inactive,,inactive
CCO/C=C1\N=C(c2ccccc2)OC1=O,,79.4 µM (active),,inactive,inactive,35.5 µM (active)
O=C1CCCc2c(O)cccc21,inactive,,inactive,inactive,inactive,

# — PubChem BioAssay (Tox21)
